From PubChem BioAssay
VACV mCherry inh – inhibitors of vaccinia virus infection (mCherry reporter signal). Vaccinia virus mCherry reporter infection, fluorescence. Potency, µM (highest dose often 36.5 µM), for inactives: at the highest dose activity change, negative = inhibition, hits mostly inhibitors. actives 0.63% (n = 310,000); calls by dose curve; tested in A549 cells; note: potency is the fitted concentration of half-maximal effect; nearly all actives have a fitted effect of over 35% in size
Vaccinia Venus – vaccinia inhibition (Venus reporter). Vaccinia virus Venus reporter expression, fluorescence. Potency, µM (highest dose often 36.5 µM), inactives show top-dose activity change, negative = inhibition, usual class: inhibitors. actives 0.46% (n = 330,000); calls by dose curve; tested in A549 cells; note: potency is the fitted concentration of half-maximal effect; nearly all actives have a fitted effect of over 30% in size
FMDV antiviral – blocks foot and mouth disease virus | FMDV antiviral cell-based qHTS | Potency, µM (titrated, usually from 57.9 µM), for the others: top-dose activity change, negative = inhibition, actives largely listed as inhibitors | actives 1.2% (n = 410,000); calls by dose curve; tested in HEK293T cells; note: read-out not given here; potency is the fitted concentration of half-maximal effect; nearly all actives have a fitted effect of over 45% in size
HCMV antiviral – human cytomegalovirus inhibition. activity change, negative = inhibition, % at 57.5 µM. AID 1259415. actives 4.5% (n = 410,000). HFF cells, HCMV-luciferase reporter, 72 h; stronger effect = lower value; in the data active = activity change below about -60%; inconclusive = no clear call, values can overlap the other calls; inactive = above about -39%
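Two compound doses tested in HFFs infected with HCMV-luciferase, MOI 1 PFU/cell, 72 h at 37C. Lysate luminescence read with OneGlo; data normalized against buffer-only and 10uM Salinomycin inhibitor controls.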
HCV inh – blocks hepatitis C virus | Huh7.5.1 HCVcc-Cre infection, luciferase reporter, 44 h | Potency, µM (top dose mostly 41.8 µM), inactives show at the top dose activity change, negative = inhibition, most hits filed as inhibitors | actives 3.4% (n = 340,000) | AID 651820; active = well fitted inhibition curve with a large enough effect; inconclusive = small, poorly fitted or top-dose-only effect, or another doubt; inactive = no such curve, though single readings can be large or run the other way; note: potency is the fitted concentration of half-maximal effect
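Luciferase read-out (15 sec integration) after a 15 min room-temperature substrate step quantifies HCVcc-Cre infection. Cells, 1,000 per well, had compound added 4 h post-plating, then virus at ~0.5 moi, and were cultured 44 h.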
* = called active by the depositor; i = inactive; ? = inconclusive; nt = not tested or not shown; [ ] = another dose, or the depositor's remark. This is a sample that favours compounds with a hit; in the whole collection about 7.3% have one here. % is set by controls: 0 for no effect and ±100 for the full control effect.

SMILES	VACV mCherry inh	Vaccinia Venus	FMDV antiviral	HCMV antiviral	HCV inh
N#CC1=C2SCN(c3ccc(F)cc3)CN2C(=O)CC1c1cccc(F)c1 (centres undefined)	12%	0%	-2%	-93*	-1%
CSc1cccc(NC(=O)C2CCCN(S(C)(=O)=O)C2)c1 (centres undefined)	-22%	-15%	2%	23	nt
Cc1cc(NC(=O)NC(=O)c2ccccc2NC(=O)CN(C)C)ccc1Oc1ncc(Br)cn1	-14%	-30%	0%	-24	?
Cc1cccc(C)c1NC(=O)C(c1ccnc2ccccc12)n1c(=O)c(-c2ccco2)nc2ccccc21 (centres undefined)	-15%	-8%	-22%	18	nt
CCN(CC)c1ccc2c(C)c(Cl)c(=O)oc2c1	-2%	-25%	2%	0	-14%
Cc1cn(CC(=O)NCCc2ccccn2)c(=O)[nH]c1=O	i	3%	-16%	13	2.8µM*
CCCc1cc(-c2nc(N)ncc2-c2ccc3c(c2)OCCCO3)c(O)cc1OC	?	13µM*	?	?	?
Cn1c(=O)c2c(ncn2Cc2cccc(Cl)c2)n(C)c1=O	-13%	-16%	nt	-75*	11µM*
CC1=CC(=O)c2c(O)cccc2C1=O	i	-10%	8.9µM*	nt	nt
COc1ccc(-c2noc(CCCC(=O)NC3CCCCC3)n2)cc1	-18%	7%	-22%	-72*	?
CCn1c(SCC(=O)c2[nH]c(C)c(C(C)=O)c2C)nnc1-c1cccs1	nt	nt	?	-93*	?
CCc1ccc(NC(=O)C2=CC(c3ccc(OC)c(OC)c3)=NS(=O)(=O)N2C)cc1	-6%	-21%	?	?	5.6µM*
COc1ccc(N2CCN(C(=O)CCc3c[nH]c4ccccc34)CC2)cc1	-2%	-8%	11%	-8	-28%
Cc1ccccc1-c1nc(CN2CCC(C(=O)NCCc3ccccc3)CC2)c(C)o1	-14%	-7%	-8%	14	nt
Cc1ccc(S(=O)(=O)Nc2cccc3cccnc23)cc1	?	?	28µM*	-105*	?
Cc1ccc(CNC(=O)C2CCCN(S(=O)(=O)N3CC(C)CC(C)C3)C2)cc1 (centres undefined)	nt	nt	?	0	5%
CC(C)CCNC(=O)c1cc2cc(S(=O)(=O)N3CCCCC3)ccc2n1C	-12%	-15%	-15%	-2	nt
C=CCOc1c(CNc2cccc(C(=O)O)c2)cccc1OCC	-15%	-4%	6%	-81*	17%
OC(c1cccnc1)c1ccc2c(c1)CN(Cc1cn(-c3ccccc3)nc1-c1ccccc1)CCO2 (centres undefined)	-13%	4%	-18%	nt	nt
COc1ccc(C)cc1NS(=O)(=O)c1ccc2oc(=O)c3ncn(C)c3c2c1	-9%	-1%	?	3	nt
CCCCc1c(-c2cccc(F)c2)ncn1CCc1ccccc1OC	-4%	?	25µM*	-61*	nt
Cc1cc(N2CCN(S(=O)(=O)c3ccccc3)CC2)c2ccccc2n1	?	?	?	-88*	?
O=C(Nc1nc(-c2cc3ccccc3o2)cs1)c1ccc(S(=O)(=O)N2CCCC2)cc1	nt	nt	?	-84*	?
CSCCC(NC(=O)c1ccccc1Br)C(=O)NCc1ccc(F)cc1 (centres undefined)	nt	nt	-11%	-63*	5%
c1ccc(-c2cn(-c3ccccc3)c3ncnc(N4CCCCC4)c23)cc1	i	0%	?	12	?
SMILES	VACV mCherry inh	Vaccinia Venus	FMDV antiviral	HCMV antiviral	HCV inh
O=C(NCc1ccc(F)cc1)c1ccc(CSc2nc3ccncc3n2Cc2ccc(F)cc2)cc1	-14%	-22%	-21%	-38	nt
Cc1ccc(NC2=C(C(=O)c3ccccc3)N(C)S(=O)(=O)c3ccccc32)cc1	?	-25%	-2%	?	11µM*
N#Cc1ccccc1-c1ccc2ncnc(NCc3ccccc3)c2c1	nt	nt	0%	nt	nt
COc1cc2sc3ccc(-c4ccc(CN5CCOCC5)cc4)cc3c(=O)c2cc1OC	-27%	?	32µM*	?	-20%
CCNc1ccc(S(=O)(=O)N(C)C)cc1NCC(=O)Nc1ccccc1F	i	-3%	29%	20	?
CC(C)N(Cc1ccccc1)C(=O)CCS(=O)(=O)c1cc2c(cc1Cl)NC(=O)CO2	-12%	-9%	-30%	-1	nt
O=C(Nc1ccc(Cl)c([N+](=O)[O-])c1)c1ccc(NCCCN2CCOCC2)c([N+](=O)[O-])c1	nt	nt	8%	-20	2.2µM*
COC(=O)CNc1nc(C2CC2)nc2c1nnn2Cc1ccccc1Cl	nt	nt	-21%	19	?
COc1ccc(C#Cc2c[nH]c(=O)c3cncnc23)cc1OC	-12%	-27%	nt	nt	nt
O=c1c2ccccc2[nH]c(=S)n1-c1cccc(S(=O)(=O)N2CCCC2)c1	i	-11%	-28%	-77*	-12%
Cc1cccc(NC(=O)C(Cc2ccccc2)NS(=O)(=O)c2ccc3c(c2)c(=O)n(C)c(=O)n3C)c1 (centres undefined)	-7%	-9%	-18%	-12	nt
CCn1c(=O)c2c3c(sc2n(C)c1=O)CCC3	nt	nt	-21%	?	-11%
COc1cc(C(=O)N2CCC(N3CCN(C)CC3)CC2)ccc1Nc1ncc2c(n1)N(C)c1ccccc1C(=O)N2C	nt	nt	nt	-73*	nt
Cc1cc(NC(=O)CSCC(=O)Nc2cc(C(F)(F)F)ccc2N2CCCC2)no1	-15%	-11%	28µM*	?	?
COCC(=O)Nc1nc(-c2ccc(-c3ccccc3)cc2)cs1	-31%	?	-2%	5	?
C=CCn1c(C)cc(C(=O)CSc2nc3ccccc3o2)c1C	nt	nt	-20%	?	22µM*
CCNc1nc(NC(C)C)nc(N(C#N)CCOc2ccc(Cl)cc2Cl)n1	nt	nt	-25%	34	5µM*
Cc1c(C(=O)c2no[n+]([O-])c2C(=O)c2cnn(C)c2C)cnn1C	-16%[1.46 µM]	-13%	40µM*	-107*	?
Cc1ccc(-c2cc3ccccc3nc2N2CCOCC2)cc1	i	-6%	-19%	-29	10µM*
CCOC(=O)CSC1=C(C#N)C(c2ccc(C)o2)CC(=O)N1 (centres undefined)	-20%	?	-29%	-84*	?
c1nc(N2CCOCC2)c2cc(-c3ccoc3)ccc2n1	nt	nt	1%	nt	nt
COc1ccc(N2CCN(c3oc(-c4ccc(OC)c(OC)c4)nc3C#N)CC2)cc1	-15%	-7%	?	50	21%
COC(=O)C1(C(=O)OC)c2ccccc2N(S(=O)(=O)c2ccc(C)cc2)C1CC(=O)c1ccccc1 (centres undefined)	-15%	-15%	-8%	65	nt
Cc1cc(C)n(-c2nc(NCC(C)O)c3c4c(sc3n2)CCCC4)n1 (centres undefined)	nt	-9%	-22%	-17	5.6µM*
CC(=O)c1ccc(-n2cc(-c3ccc(C(C)(C)C)cc3)[n+]3c2SCCC3)cc1	-8%	-10%	?	-98*	-3%
